TSG101-PTAP inh: qHTS Validation Assay for Inhibitors of HIV-1 Budding by Blocking the Interaction of PTAP/TSG101: Sytravon Library Screen; Tumor susceptibility gene 101 protein (Homo sapiens), Q99816; Fluorescence polarization, FITC-PTAP peptide/Tsg101, 20 min; Potency, µM (series often up to 115 µM), most hits filed as inhibitors; 44,000 tested, under 10 active; AID 1347069, 2019
Target sequence (Q99816 whole entry, looked up): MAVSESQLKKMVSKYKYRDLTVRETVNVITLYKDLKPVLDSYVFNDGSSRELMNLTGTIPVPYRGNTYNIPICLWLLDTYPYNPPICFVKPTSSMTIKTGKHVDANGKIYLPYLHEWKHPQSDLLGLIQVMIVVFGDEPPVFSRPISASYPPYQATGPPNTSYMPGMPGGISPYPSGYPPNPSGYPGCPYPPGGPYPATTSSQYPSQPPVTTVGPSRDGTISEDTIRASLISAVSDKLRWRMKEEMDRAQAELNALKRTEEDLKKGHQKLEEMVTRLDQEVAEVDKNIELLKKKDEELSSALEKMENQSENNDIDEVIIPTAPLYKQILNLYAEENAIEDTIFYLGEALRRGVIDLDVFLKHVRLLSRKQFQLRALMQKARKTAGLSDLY
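The Tsg101 binding domain, at 10 uM final, is mixed with compound and a FITC peptide bearing the PTAP motif (50 nM final). After 20 min at r.t., polarization is measured; actives defined by CRC class, efficacy cut-off 60% inhibition.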
HTT promoter inh: Primary qHTS for Identification of Small Molecule Inhibitors of Huntingtin Promoter Activity | HEK293 HTT promoter firefly luciferase reporter, 24 h | Potency, µM (titrated, usually from 57.5 µM), usual class: inhibitors | 48,000 compounds, 0.93% hits; further: nearly all actives have a fitted effect of over 50% in size
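Luminescence was read after Dual-Glo reagent and a 10 min room-temperature incubation. Values were normalized to vehicle (0% activity) and zero RLU (-100% activity). Reporter HEK293 cells had been exposed to compounds (up to 57.5 uM final) for 24 h.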
GALK inhibitor: qHTS Assay for Inhibitors of Human Galactokinase (GALK): NCGC Sytravon Library Screen. Potency, µM (top dose mostly 57.5 µM), hits mostly inhibitors. 44,000 tested, under 10 active. P51570. AID 1347072, 2019. recombinant GALK, Kinase-Glo ATP luminescence, 1 h
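5 nM GALK; 35 uM ATP; 100 uM D-galactose; 20 mM HEPES pH 8.0, 5 mM MgCl2, 60 mM NaCl, 1 mM DTT, 0.01% BSA; 1 h RT; Kinase-Glo Plus luminescence.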
B2AR arrestin ag: qHTS assay of beta-arrestin-biased ligands of beta2-adrenergic receptor: NCGC Sytravon Library Screen; Beta-2 adrenergic receptor (Homo sapiens), P07550; HTLA Tango cells, beta-arrestin recruitment, luciferase luminescence, 18 h; Potency, µM (titrated, usually from 46.1 µM), actives largely listed as activators; 44,000 tested, under 10 active; AID 1347077, 2019
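Tango cells expressing recombinant beta2-AR and beta-arrestin were treated with compounds (up to 46 microM titration) in DMEM with 1% FBS for 18 hr at 37 degrees C. Beta-arrestin recruitment drove tTA-dependent luciferase, read by luminescence; curves were fitted and classed.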
HTT-AS promoter: Primary qHTS for Identification of Small Molecule Activators of Huntingtin-Antisense Promoter Activity; HEK293 HTT-AS promoter firefly luciferase reporter, 24 h; response scale: percent change from vehicle, -100% = no light; Potency, µM (doses to about 57.5 µM), hits mostly activators; 48,000 compounds, 0.24% hits; AID 1508624, 2021; further: nearly all actives have a fitted effect of over 55% in size
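Quantitative HTS used concentration series of up to 57.5 uM final on HEK293 luciferase reporter cells, 24 h at 37 degrees C. Readout was Dual-Glo firefly luminescence.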
GPR32 ag: qHTS for Agonists of Human Resolvin D1 Receptor DRV1; Probable G-protein coupled receptor 32 (Homo sapiens), O75388; CHO-K1 GPR32 beta-arrestin PathHunter luminescence, 90 min; zero percent set by DMSO-only wells; activation, % at 76.9 µM; 48,000 compounds, 2.5% hits;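 active means activation of at least 60% and not above a set upper limit, about 1 call in 100 departs from these limits; inconclusive means activation of 40% to 60%, or above that upper limit; inactive means activation under 40%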
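PathHunter enzyme-fragment complementation, CHO-K1 GPR32 stable line; 2,500 cells/well, overnight attach; cpd 90 min 37 °C 5% CO2; detection reagent 1 h RT; chemiluminescence. DMSO = EC0.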
A number is an active result; ! = a repeat was not active. Compounds with a hit are over-represented: about 3.6% of the library has one in this group of screens. Unless noted, the call rests on the fitted dose curve; in most records, active means well fitted curve in the direction sought with a large enough effect; inconclusive means small, poorly fitted or top-dose-only effect, or another doubt; inactive means no such curve, though single readings can be large; an effect the other way counts as inactive or inconclusive.

How did CCN(CC)CCOc1ccc(/C(=C(\Cl)c2ccccc2)c2ccccc2)cc1 do in these assays?
HTT promoter inh: inactive; HTT-AS promoter: inactive; GPR32 ag: 91

How did OCc1ccccc1O[C@@H]1O[C@H](CO)[C@H](O)[C@H](O)[C@H]1O do in these assays?
HTT promoter inh: inactive; HTT-AS promoter: inactive

How did Cc1cccc(C(=O)Nc2nnc(S(=O)(=O)N3CCC(C)CC3)s2)c1 do in these assays?
TSG101-PTAP inh: inactive; HTT promoter inh: inactive; GALK inhibitor: inactive; B2AR arrestin ag: inactive; HTT-AS promoter: inactive; GPR32 ag: 69

What do the screens show for `COc1cccc(CNC(=O)C2CCC(CNS(=O)(=O)c3ccc(Br)s3)CC2)c1` (stereo not given)?
TSG101-PTAP inh: inactive; HTT promoter inh: inactive; GALK inhibitor: inactive; B2AR arrestin ag: inactive; HTT-AS promoter: inactive; GPR32 ag: inactive

What do the screens show for `CCc1ccccc1NC(=O)CCc1c(C)nc2cc(-c3ccccc3)nn2c1C`?
TSG101-PTAP inh: inactive; HTT promoter inh: inconclusive; GALK inhibitor: inactive; B2AR arrestin ag: inactive; HTT-AS promoter: inactive; GPR32 ag: inactive

How did COc1cc2nc(N3CCN(C(=O)C4COc5ccccc5O4)CC3)nc(N)c2cc1OC (stereo not given) do in these assays?
HTT promoter inh: inactive; HTT-AS promoter: inactive; GPR32 ag: 108.5!

How did O=C(NCCc1ccccc1)C1CCC(CNS(=O)(=O)c2ccccc2)CC1 (stereo not given) do in these assays?
TSG101-PTAP inh: inactive; HTT promoter inh: inactive; GALK inhibitor: inactive; B2AR arrestin ag: inactive; HTT-AS promoter: inactive; GPR32 ag: inactive

Results for Nc1ccccc1NC(=O)c1ccc(CNc2nccc(-c3cccnc3)n2)cc1 ?
HTT promoter inh: inactive; HTT-AS promoter: inactive

What do the screens show for `CCOC(=O)N1CCc2c(sc(NCc3ccc(OCC)cc3)c2C(=O)Nc2ccc(OC)cc2OC)C1`?
TSG101-PTAP inh: inactive; HTT promoter inh: 10µM; GALK inhibitor: inactive; B2AR arrestin ag: inactive; HTT-AS promoter: inactive; GPR32 ag: inconclusive

What do the screens show for `COc1ccc(C(=O)N2CCN(c3nc4c(OC)cccc4s3)CC2)cc1OC`?
TSG101-PTAP inh: inactive; HTT promoter inh: 28.2µM; GALK inhibitor: inactive; B2AR arrestin ag: inactive; HTT-AS promoter: inactive; GPR32 ag: inactive

What do the screens show for `CCc1ccc(S(=O)(=O)N(C(=O)c2ccncc2)c2ccc3oc(C)c(C(=O)OC)c3c2)cc1`?
TSG101-PTAP inh: inactive; HTT promoter inh: 13µM; GALK inhibitor: inactive; B2AR arrestin ag: inactive; HTT-AS promoter: inactive; GPR32 ag: inactive

Results for Cc1cccc(NC(=O)c2sc3nc4c(cc3c2N)CN(Cc2ccccc2)CC4)c1 ?
TSG101-PTAP inh: inactive; HTT promoter inh: inactive; GALK inhibitor: inactive; B2AR arrestin ag: inactive; HTT-AS promoter: inactive; GPR32 ag: inactive

How did O=C(C=Cc1ccc(CN(CCO)CCc2c[nH]c3ccccc23)cc1)NO do in these assays?
HTT promoter inh: inactive; HTT-AS promoter: inconclusive

How did CCC1CCc2nc3sc(C(=O)Nc4ccc(C)cc4C)c(N)c3cc2C1 (stereo not given) do in these assays?
TSG101-PTAP inh: inactive; HTT promoter inh: inactive; GALK inhibitor: inactive; B2AR arrestin ag: inactive; HTT-AS promoter: inactive; GPR32 ag: 69

Results for Fc1ccc(-n2ncc3c(NCCCc4ccccc4)ncnc32)cc1 ?
TSG101-PTAP inh: inactive; HTT promoter inh: inactive; GALK inhibitor: inactive; B2AR arrestin ag: inactive; HTT-AS promoter: 8.9µM; GPR32 ag: inactive

What do the screens show for `COc1cc(OC)c(NC(=O)CC(C)S(=O)(=O)c2ccc3c(c2)NC(=O)CO3)cc1Cl` (stereo not given)?
TSG101-PTAP inh: inactive; HTT promoter inh: inactive; GALK inhibitor: inactive; B2AR arrestin ag: inactive; HTT-AS promoter: inactive; GPR32 ag: 73

Results for CCCCn1c(NCc2cc(Br)ccc2O)nc2ccccc21 ?
TSG101-PTAP inh: inactive; HTT promoter inh: inconclusive; GALK inhibitor: inactive; B2AR arrestin ag: inactive; HTT-AS promoter: inactive; GPR32 ag: inconclusive

Results for CCCc1cc(=O)[nH]c(Nc2cccc(Cl)c2Cl)n1 ?
TSG101-PTAP inh: inactive; GALK inhibitor: inactive; B2AR arrestin ag: inactive; GPR32 ag: 87.2

How did C=C1C(=O)[C@@]23C(CC[C@@H]1[C@H]2O)[C@@]12CO[C@]3(O)[C@@H](O)[C@@H]1C(C)(C)CC[C@@H]2O (stereo not given in full) do in these assays?
HTT promoter inh: inconclusive; HTT-AS promoter: inactive

Results for CC1(C)S[C@H]2[C@H](NC(=O)[C@@H](N)c3ccc(O)cc3)C(=O)N2[C@@H]1C(=O)O ?
HTT promoter inh: inactive; HTT-AS promoter: inactive

Results for Cc1nc(C2CCCCC2)c(-c2ccc(S(N)(=O)=O)c(F)c2)o1 ?
HTT promoter inh: inactive; HTT-AS promoter: inactive; GPR32 ag: inactive

How did O=C(NCCc1ccccc1)c1nn(-c2ccccc2F)nc1CO do in these assays?
TSG101-PTAP inh: inactive; HTT promoter inh: inactive; GALK inhibitor: inactive; B2AR arrestin ag: inactive; HTT-AS promoter: inactive; GPR32 ag: inactive

How did CCC(=O)N1c2ccccc2CC1C(=O)NCCN1CCN(c2cc(Cl)ccc2C)CC1 (stereo not given) do in these assays?
TSG101-PTAP inh: inactive; HTT promoter inh: inactive; GALK inhibitor: inactive; B2AR arrestin ag: inactive; HTT-AS promoter: inactive; GPR32 ag: 68.5

Results for COc1cc(OC)cc(-c2cc3nc(C)c(CCC(=O)NCCc4cccc(C)c4)c(C)n3n2)c1 ?
TSG101-PTAP inh: inactive; HTT promoter inh: inconclusive; GALK inhibitor: inactive; B2AR arrestin ag: inactive; HTT-AS promoter: inactive; GPR32 ag: inactive

What do the screens show for `COc1ccccc1Nc1ncc2c(n1)CCN(Cc1cc(F)cc(F)c1)C2`?
TSG101-PTAP inh: inactive; HTT promoter inh: inconclusive; GALK inhibitor: inactive; B2AR arrestin ag: inactive; HTT-AS promoter: inactive; GPR32 ag: inactive

How did C[N+]1(C)[C@@H]2C[C@@H](OC(=O)C(O)(c3cccs3)c3cccs3)C[C@H]1[C@@H]1O[C@@H]12 do in these assays?
HTT promoter inh: inactive; HTT-AS promoter: inactive

Results for COc1ccc(-c2nc(CSCC(=O)N3CCN(c4ccc(OC)cc4)CC3)c(C)o2)cc1 ?
TSG101-PTAP inh: inactive; HTT promoter inh: inconclusive; GALK inhibitor: inactive; B2AR arrestin ag: inactive; HTT-AS promoter: inactive; GPR32 ag: inactive
